Test results published in PubChem BioAssay (NCI).
Compounds without any hit were thinned out: in the full panel of roughly 79,000, 15% have a hit. Cut-off read from the data, not from the text of the source: active = growth inhibition above about 70%; inactive = the rest.

What was measured:
[1] = NCI Yeast Anticancer Drug Screen. Data for the rad50 strain (AID 155);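 note: 0% = growth of vehicle-only cultures of the same strain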; conditions: S. cerevisiae rad50 strain growth inhibition; at 50.0 µM; hits give high values
In short: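 Readout: growth inhibition relative to vehicle-treated cultures. Compound exposure was carried out in a genetically defined yeast strain deficient in DNA damage repair.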

[2] = NCI Yeast Anticancer Drug Screen. Data for the mec2-1 strain (AID 157); conditions: S. cerevisiae mec2-1 strain, at 50.0 µM, hits give high values
In short: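 mec2-1 yeast strain, carrying an alteration in DNA damage repair or cell cycle control, was exposed to compounds; growth inhibition was measured relative to vehicle-treated controls.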

[3] = NCI Yeast Anticancer Drug Screen. Data for the sgs1 mgt1 strain (AID 161);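 note: 0% = growth of cultures given vehicle only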; conditions: S. cerevisiae sgs1 mgt1 strain, at 50.0 µM, hits give high values
In short: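 Compounds are added to genetically altered yeast, and growth is compared with cultures given vehicle alone to give percent inhibition.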

[4] = NCI Yeast Anticancer Drug Screen. Data for the cln2 rad14 strain (AID 165);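 note: 0% = growth equal to vehicle treated cultures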; conditions: S. cerevisiae cln2 rad14 strain, at 50.0 µM, hits give high values
In short: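 Yeast carrying cln2 and rad14 alterations (cell cycle control and DNA damage repair) were exposed to compounds. Growth inhibition was measured against vehicle-treated controls.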

[5] = NCI Yeast Anticancer Drug Screen. Data for the bub3 strain (AID 167); conditions: S. cerevisiae bub3 mutant strain, at 50.0 µM, hits give high values
In short: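 Readout: yeast growth inhibition, expressed relative to vehicle-only wells. The test organism is a mutant strain from a panel with lesions in DNA repair or checkpoint genes.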

[6] = NCI Yeast Anticancer Drug Screen. Data for the mlh1 rad18 strain (AID 175); conditions: S. cerevisiae mlh1 rad18 strain growth inhibition; at 50.0 µM; hits give high values
In short: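 Growth inhibition of the yeast strain was measured after compound exposure and expressed relative to vehicle-treated controls. The strain carries defined defects in DNA damage repair.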

Measured: growth inhibition

CCCC(=O)OC(CCC1CCCO1)CCC1CCCO1 (configuration not stated)
inactive: [1] 0.3% | [2] -14.9% | [3] 10.4% | [4] 23.9% | [5] -6.35% | [6] 19.6%

CC1CC(C)OC(C)(c2ccccc2)O1 (configuration not stated)
inactive: [1] 21.4% | [2] -6% | [3] -0.9% | [4] -33.1% | [5] -18.5% | [6] 8.6%

CC(=O)Nc1ccc(S(=O)(=O)CO)cc1
inactive: [1] 19.4% | [2] 16.9% | [3] 19.6% | [4] 6.55% | [5] -0.3% | [6] 16.8%

CC(=O)NC1C(OCc2ccccc2)OC(CO)C(O)C1OCc1ccccc1 (configuration not stated)
inactive: [1] 27.3% | [2] -18.2% | [3] 15.6% | [4] -24.1% | [5] -2.9% | [6] -11.8%

CCCCCC(C)(O)CCCCC
inactive: [1] 0.15% | [2] 1.75% | [3] 1.7% | [4] 11.7% | [5] 18.3% | [6] 12%

CC(CC#N)=C(c1ccccc1)c1ccccc1
inactive: [1] 17.4% | [2] 18.9% | [3] 14% | [4] 16% | [5] -12.8% | [6] -5.05%

O=C1c2ccccc2C(=O)N1C1Nc2ccccc2N1
inactive: [1] 20% | [2] 10.6% | [3] 9.3% | [4] -0.1% | [5] 16.7% | [6] 14.8%

COC1=CC(=O)C(C(C)=O)=C(C2(C)C(=O)CCCC2=O)C1=O
inactive: [1] -12.3% | [2] 0.5% | [3] -0.6% | [4] 6.25% | [5] 5.15% | [6] 7.25%

CC(C)(C)c1cc2c(O)c(c1)Cc1cc(C(C)(C)C)cc(c1O)Cc1cc(C(C)(C)C)cc(c1O)Cc1cc(C(C)(C)C)cc(c1O)Cc1cc(C(C)(C)C)cc(c1O)Cc1cc(C(C)(C)C)cc(c1O)Cc1cc(C(C)(C)C)cc(c1O)Cc1cc(C(C)(C)C)cc(c1O)C2
inactive: [1] -12.8% | [2] 9.65% | [3] 7.3% | [4] 5.6% | [5] -14% | [6] -15.1%

COC(=O)C1=C(C)C=C(N2CCOCC2)C(C(=O)OC)C1c1ccccc1 (configuration not stated)
inactive: [1] -0.85% | [2] -16.2% | [3] -11.4% | [4] -3.1% | [5] -1.55% | [6] 9%

O=C(O)C(c1ccccc1)C(O)C1CCCC1 (configuration not stated)
inactive: [1] -2.9% | [2] -11.1% | [3] 1.05% | [4] -10.8% | [5] -7.3% | [6] -4.45%

CCCCCCCCCCCCCCCCCCCCCCCCCC(=O)O
inactive: [1] 30.4% | [2] -20.2% | [3] 32.5% | [4] 4.5% | [5] 23.9% | [6] 4.95%

CC(O)CCC(C)O (configuration not stated)
inactive: [1] -19.1% | [2] -24.2% | [3] -4.5% | [4] -4.95% | [5] 1.85% | [6] 10.2%

CC(C)c1cccc(C(C)C)c1NC(=O)Nc1cccc(C(F)(F)F)c1
inactive: [1] -5.4% | [2] -11.1% | [3] 1.45% | [4] 8.3% | [5] 10.2% | [6] 3.85%

O=C1c2ccccc2NC(c2cc(Cl)cc(Cl)c2O)N1CCc1ccccn1 (configuration not stated)
inactive: [1] 8.05% | [2] -21.9% | [3] -14.4% | [4] 14.7% | [5] -25.1% | [6] -11.9%

CC1=C(C#N)C(=O)OC1(C)C1CCCC(=O)C1 (configuration not stated)
inactive: [1] -24.8% | [2] -1.45% | [3] -11.3% | [4] -2.7% | [5] 1.95% | [6] -3.75%

COCCOC(=O)c1ccccc1C
inactive: [1] 8.7% | [2] 2.35% | [3] 0.3% | [4] -27.6% | [5] 11.8% | [6] 0.55%

C/C(=N\Nc1ccc([N+](=O)[O-])cn1)c1ccccn1
inactive: [1] 31.2% | [2] -10.2% | [3] 25.4% | [4] 5.6% | [5] 12.2% | [6] -1.3%

CCc1cccc(C(C)C)c1NC(=O)C(=O)C(C(=O)C(=O)OC)c1nc2ccccc2[nH]c1=O (configuration not stated)
inactive: [1] 5.95% | [2] -29.1% | [3] 8.85% | [4] 20.2% | [5] -9.5% | [6] 2.9%

Cc1c(-c2ccccc2)c2ccccc2n1C
inactive: [1] 38.1% | [2] 8.55% | [3] 10.4% | [4] 20.3% | [5] 20.6% | [6] 22.5%

Nc1cnc(Nc2cccc3ccccc23)o1
inactive: [1] -26.3% | [2] -35.3% | [3] -14.1% | [4] 0.35% | [5] 8.85% | [6] -15.7%

CC(C)=NOC(=O)Nc1cccc2c1OCO2
inactive: [1] -30.3% | [2] -19.4% | [3] -12% | [4] -14.8% | [5] -35.5% | [6] 4.25%

CN1CCCNCCN(CCc2ccccn2)CCCN(C)CC1
inactive: [1] 2.75% | [2] -1.5% | [3] -12.5% | [4] -7.75% | [5] 0.15% | [6] 6.65%

Cc1ccc(-c2cc(=O)c3cc(C)c(C)c(C(=O)O)c3o2)cc1[N+](=O)[O-]
inactive: [1] -20.7% | [2] -5.1% | [3] -1.05% | [4] 12.2% | [5] 2% | [6] 31.1%

Cc1cccc(C(N)=S)n1
inactive: [1] 14.9% | [2] 7.5% | [3] 11.1% | [4] 23.9% | [5] 18.8% | [6] 22.5%

CCCCOC(=O)c1cccc2c1-c1ccccc1C2=O
inactive: [1] 9.75% | [2] -6.55% | [3] -2% | [4] -14.9% | [5] 13.8% | [6] -0.7%

Cc1cccc(C)c1N=Nc1sc(N)nc1C
inactive: [1] 20.4% | [2] 10.6% | [3] 6.65% | [4] -29.9% | [5] -9.65% | [6] 22.9%

CCn1c2ccccc2n2c(=O)c3c(c(C#N)c12)CCCC3
inactive: [1] 4.6% | [2] 13.2% | [3] -30.1% | [4] -8.6% | [5] -33.9% | [6] -18.5%

Cc1nc2c(c(=O)[nH]1)S/C(=C(/C#N)c1nc3ccccc3[nH]1)N2c1ccccc1
inactive: [1] -39.8% | [2] -29% | [3] -42.4% | [4] -22% | [5] -40.8% | [6] -47.9%

CCc1nc2c(c(=O)[nH]1)C(c1ccc(Cl)cc1)C(C)(C)O2 (configuration not stated)
inactive: [1] -1.2% | [2] -22.6% | [3] -17.4% | [4] 4.45% | [5] 1.1% | [6] -7.4%

Cc1nc(=O)n2c(c1C(=O)Nc1ccc(Cl)cc1)NCC2
inactive: [1] 3.75% | [2] -3.35% | [3] 0.1% | [4] -37.9% | [5] 2.35% | [6] 14.8%

CC1(C)OC(=O)c2ccccc21
inactive: [1] 30.1% | [2] 3% | [3] -5.05% | [4] -14.8% | [5] 1.35% | [6] 2.2%

COC1=C(NCC(C)C)C(=O)C(OC)=C(NCC(C)C)C1=O
inactive: [1] -3.05% | [2] 8.75% | [3] 1.7% | [4] -57.7% | [5] 3.25% | [6] -12.1%

CCCCCCCCCCCCCCCCCCCCCCCCCC
inactive: [1] -11.4% | [2] -2.55% | [3] -19.2% | [4] 19.9% | [5] -0.05% | [6] 5.6%

Cc1cc2c(cc1C)NS(=O)(=O)N2
inactive: [1] 18.4% | [2] 10.4% | [3] 7.25% | [4] -21.7% | [5] 4.9% | [6] 7.35%

COC(=O)c1nnn(-c2ccc(Cl)cc2Cl)c1N
inactive: [1] -6.35% | [2] -18% | [3] -14.6% | [4] 6.3% | [5] -19.3% | [6] 14%

BrCc1ccc(C[P+](c2ccccc2)(c2ccccc2)c2ccccc2)cc1
inactive: [1] 26.3% | [2] 15.3% | [3] 16.2% | [4] 7% | [5] 29.2% | [6] 28.4%

CCc1cccc(C)c1NC(=S)NC(=O)c1ccccc1C(=O)NC(=S)Nc1c(C)cccc1CC
inactive: [1] 12.3% | [2] 7.7% | [3] 0.95% | [4] 20.9% | [5] 11.8% | [6] 20.4%

CC(=O)CC(=O)N1C(C)CCCC1C (configuration not stated)
inactive: [1] -12.3% | [2] -36.7% | [3] -7.55% | [4] -0.4% | [5] -18.1% | [6] -18.7%

COc1cc(C)c2cc(C)cc(C)c2n1
inactive: [1] 3.4% | [2] 6.05% | [3] 1.65% | [4] -17.9% | [5] 3.9% | [6] 7.85%

Nc1ncc([N+](=O)[O-])c(=O)[nH]1
inactive: [1] -29.9% | [2] -14.2% | [3] -1.35% | [4] -4.25% | [5] 0.55% | [6] 26.9%

COC(=O)C1C(c2ccccc2)C1(C#N)C#N (configuration not stated)
inactive: [1] -42.5% | [2] 2.55% | [3] -1% | [4] -25.6% | [5] -5.55% | [6] 3.3%
